# Assay outcomes (PubChem)
# KB-3-1 tox: kills parental KB-3-1 adenocarcinoma cells; KB-3-1 viability, CellTiter-Glo ATP luminescence, 72 h; Potency, µM (top dose mostly 46.1 µM), most hits filed as cytotoxic; 400,000 tested, 1.4% active; note: % is set by controls: 0 for no effect and ±100 for the full control effect; nearly all actives have a fitted effect of over 60% in size
#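 72 h, 37 °C compound treatment of KB-3-1 parental cells; CellTiter-Glo added, 10 min, luminescence read. Data corrected against DMSO-only plates and normalized before curve fitting.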
# HT1080 IDH1KD tx: toxicity to HT-1080 IDH1 knockdown cells (counter line). HT-1080 IDH1 knockdown viability, ATP luminescence, 48 h. AID 686971. Potency, µM (top dose mostly 46.1 µM), for the others: top-dose activity, negative = toxicity, usual class: cytotoxic. 360,000 tested, 2% active;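 note: 0% = DMSO wells and -100% = cell-free medium wells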
#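 CellTiter-Glo luminescence after 48 h compound exposure at 37 degrees C of IDH1-knockdown HT-1080 cells in 5% FBS RPMI. %Activity scaled between DMSO wells and cell-free media wells, with curves fitted and assigned curve classes.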
# HepG2 tox: HepG2 cytotoxicity, counter-screen for TGF-b inhibitors; 410,000 tested, 0.76% active; HepG2 CAGA-GFP viability, ATP luminescence, 18 h; Potency, µM (highest dose often 46.1 µM), inactives show top-dose activity change, negative = cytotoxicity, usual class: cytotoxic; AID 588856
#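 HepG2 CAGA-GFP cells (1000/well, DMEM with 1% FBS) received compound, then TGF-beta at 500 pg/mL final, and were incubated 18 hours at 37 degrees C. Viability was read by CellTiter-Glo luminescence. Media-only wells were set as complete cell-killing and DMSO as no toxicity.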
# KB-V1 MDR tox: kills drug-selected multidrug resistant KB-V1 cells; KB-V1 MDR cells viability, CellTiter-Glo, 72 h; Potency, µM (series often up to 46.1 µM), actives largely listed as cytotoxic; 400,000 tested, 3.4% active; note: % is set by controls: 0 for no effect and ±100 for the full control effect; nearly all actives have a fitted effect of over 60% in size
#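 Potencies derive from concentration-effect curves fitted to normalized luminescence (CellTiter-Glo) of KB-V1 cells treated for 72 h at 37 degrees C in phenol-red-free DMEM containing 10% FBS.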
# HT1080NT lethal: kills 2HG-producing HT-1080-NT fibrosarcoma cells; HT-1080-NT fibrosarcoma viability, CellTiter-Glo ATP luminescence, 48 h; Potency, µM (series often up to 46.1 µM), without a hit: top-dose activity, negative = less viability, usual class: cytotoxic; 360,000 tested, 1.6% active; AID 686970;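 note: NT is the 2HG producing partner of a matched IDH1 knockdown line; 0% = DMSO-treated cells and -100% = media-only wells without cells; nearly all actives have a fitted effect of over 55% in size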
#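 Viability of the 2HG-overproducing fibrosarcoma line after 48 hours of compound exposure at 37 degrees C was determined by luminescence with CellTiter-Glo, and concentration-effect curves were then fitted and categorized.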
# TGFb inhibitor: inhibitors of TGF-b signaling; HepG2 CAGA-GFP TGF-b/SMAD3 reporter, GFP fluorescence, 18 h; TGF-beta stimulated, 500 pg/mL final; Potency, µM (doses to about 46.1 µM), for inactives: at the top dose activity, negative = inhibition, hits mostly inhibitors; 410,000 tested, 1.2% active; AID 588855; note: % is set by controls: 0 for no effect and ±100 for the full control effect; nearly all actives have a fitted effect of over 65% in size
#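 Read-out: total well GFP (ex488/em500-530) summed from mean per-cell fluorescence. Cells: HEPG2 CAGA-GFP, 1% FBS DMEM, 18 h at 37 degrees C with 500 pg/mL final TGF-beta. Unstimulated wells served as the full-inhibition control; stimulated DMSO wells = 0%.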
# Numbers without * were called inactive; i = inactive; ? = inconclusive; nt = not tested or not shown; ! = a repeat was not active; [ ] = another dose, or the depositor's remark. The list is not random: actives were taken first. Their share in the collection is about 6.6%. Calls come from the whole dose curve; as a rule, active = well fitted curve in the direction sought with a large enough effect; inconclusive = small, poorly fitted or top-dose-only effect, or another doubt; inactive = no such curve, though single readings can be large; an effect the other way counts as inactive or inconclusive. Potency is the fitted concentration of half-maximal effect.
SMILES,KB-3-1 tox,HT1080 IDH1KD tx,HepG2 tox,KB-V1 MDR tox,HT1080NT lethal,TGFb inhibitor
Cc1ccc(OCC(=O)Nc2ccccc2N2CCOCC2)c(C)c1,i,-5.1%,1.7%,i,1.5%,-20.2%
COc1ccccc1N1CCN(Cc2cc(COC(C)C)c3cccnc3c2O)CC1,nt,nt,2.82µM*,nt,nt,2.24µM*
Cc1ccc(N(Cc2cccs2)C(=O)c2ccc(OC(C)C)cc2)cc1,nt,nt,-50.0%,nt,nt,-16.7%
CCCNC(=O)Cn1nc(-c2ccc(C)c(C)c2)c2cnc3ccc(OC)cc3c21,i,nt,-20.9%,i,nt,0.2%
CCC1CCCCN1CCCNC(=O)c1ccc2c(c1)N(Cc1ccc(F)cc1)C(=O)c1ccccc1S2=O (centres undefined),?,23.1µM*,-59.4%,i,20.6µM*,?
COc1cccc2sc(Nc3nc4ccc(NC(C)=O)cc4s3)nc12,16.4µM*,?,-34.9%,i,?,?
Cc1nc2ccccn2c1-c1csc(NCc2ccco2)n1,i,-25.4%,-35.5%,?,-27.4%,-6.2%
O=S1(=O)C=C(SCCN2CCCCC2)c2ccccc21,i,14.8%,-47.5%,i,11.0%,1.3%
C(=N\NC1=Nc2cccc3cccc1c23)/c1ccccn1,23.1µM*,?,0.7%,?,-19.8%,2µM*
CN(C)c1ccc(C=NC2CCc3ccccc32)cc1 (centres undefined),i,nt,-6.7%,i,nt,0.4%
CCCCN(CC)CCNC(=O)c1cc2c(=O)n(CC)c3ccccc3c2s1,i,3.5%,12.6µM*!,i,-8.0%,10.4%
Cc1onc(-c2ccccc2)c1C(=O)NNC(=O)c1ccccc1,i,3.9%,-6.0%,i,13.6%,14.4%
CC1(Cc2ccccc2Cl)C(=O)Nc2cc(-c3ccccc3Cl)ccc21 (centres undefined),i,?,17.8µM*,i,?,?
COc1ccc(OC)c(Nc2nc(NCc3ccco3)c3ccccc3n2)c1,i,?,-52.7%,?,20.6µM*,?
Cc1cc(C)c(NC(=O)CSCc2c(C)noc2C)c(C)c1,i,1.2%,5.5%,23.1µM*,4.3%,6.0%
CCCNC(=S)Nc1ccc(Oc2ccccc2)cc1,?,14.1µM*,-32.9%,18.4µM*,15.8µM*,-2.9%
COc1ccc(Cl)cc1NS(=O)(=O)c1cccc(C(=O)NCCCN2CCOCC2)c1,i,0.1%,-22.1%,i,0.1%,5.7%
CCOC(=O)c1c(C)n(-c2ccccc2)c2ccc(OC(=O)c3cccc(OC)c3OC)cc12,i,nt,-21.5%,i,nt,-34.3%
CCSc1ncc(Cl)c(C(=O)Nc2ccc(S(=O)(=O)N3CCCCC3)cc2)n1,i,nt,-19.5%,i,nt,?
CC(C)(C)c1cc(NCCCn2ccnc2)n2ncc(-c3ccccc3)c2n1,i,16.4µM*,-105.7%,?,18.4µM*,?
COc1ccc(-n2c(C)cc(C(=O)CCl)c2C)cc1,6.51µM*,14.6µM*,22.4µM*,?,?,?
Cn1c(=O)c2c(-c3ccccc3Cl)n(Cc3ccc(Cl)cc3)cc2n(C)c1=O,i,nt,-16.4%,i,nt,1.6%
COc1ccc(N2CCN(C(=O)CSc3nnc4c(C)cc5cc(C)ccc5n34)CC2)cc1,i,15.2%,-0.5%,5.8µM*,4.9%,8.7%
COc1ccc(Cl)cc1NS(=O)(=O)c1cc(-c2cc(C)no2)ccc1C,13µM*,nt,-1.9%,3.66µM*,nt,-1.7%
COc1ccc(Cl)cc1Cn1c(C)c(C(=O)N(C)Cc2ccc(F)cc2)sc1=O,i,4.8%,2.7%,?,0.2%,-10.0%
